In the supplement of paper PMC7156485 one finds H1.0 immunofluorescence intensity data, which are given here for 32 compounds.

Several values for one entry are separate records, joined by “and”; a condition that tells them apart may be missing. Equal entries are not always repeated. Unmarked numbers belong to inactive results.
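Further: TDF is a line of transformed human dermal fibroblasts of mesenchymal origin.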

In the experiment the test system is HCC1569. Kind of experiment: H1.0 immunofluorescence intensity relative to DMSO (% of DMSO); higher = stronger H1.0 induction, active = 140 or more. Conditions: concentration: 10 µM; 24 h. A digest of the protocol:
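Cell number or H1.0 nuclear intensity appears as percent of the plate control, based on the median of replicates. Measurements came from HCC1569 and TDF cells exposed in triplicate to compounds at 10 µM for 24 h at 37 °C, then imaged in six fields per well at ×10. Positional effects were smoothed out of HCC1569 values.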
Turning to `CCCCCCCCCCCCCCCCCCCCCC(=O)O` [Docosanoic acid], the H1.0 immunofluorescence intensity is 101.
Then `O=C(CCN1CCN(C(=O)OCc2cc(Cl)cc(Cl)c2)CC1)c1ccc2[nH]c(=O)oc2c1`, with 168 (active); and `N[C@@H](Cc1ccc(O)c(I)c1)C(=O)O` [3-Iodo-L-tyrosine], with 88.9.
Then `CNCCC=C1c2ccccc2CCc2ccccc21.Cl` [Nortriptyline hydrochloride], with 117; and `COc1ccc(/C=C2\COc3ccc(C)cc3C2=O)cc1O`, with 134; and `CC(C)(O)CCC(O)C(C)(O)C1CCC2(O)C3=CC(=O)C4CC(O)C(O)CC4(C)C3CCC12C` (configuration not stated), with 94.8.
The same measure for `CCCNC(C)C(=O)Nc1ccccc1C.Cl` (configuration not stated) [Prilocaine hydrochloride]: 96.2.
As for `CN(C)c1ccc(C=C2C(=O)Nc3ccccc32)cc1`, the H1.0 immunofluorescence intensity was 114 and 102 and 125.
For `CCC(CO)Nc1nc(NCc2ccc(-c3ccccn3)cc2)c2ncn(C(C)C)c2n1` [CR8, (S)-Isomer], the H1.0 immunofluorescence intensity is 128.
Then `CCC(C)SSc1ncc[nH]1` (configuration not stated) [2-(sec-butyldisulfanyl)-1H-imidazole], with 107; and `CN1CCC(=C2c3ccccc3C=Cc3ccccc32)CC1` [Cyproheptadine], with 108.
Then `CCn1cc(C(=O)O)c(=O)c2cc(F)c(N3CCNCC3)nc21` [Enoxacin], with 106; and `CCCCC(=O)O[C@]1(C(=O)CO)[C@@H](C)C[C@H]2[C@@H]3CCC4=CC(=O)C=C[C@]4(C)[C@@]3(F)[C@@H](O)C[C@@]21C`, with 103; and `CCN(Cc1ccccc1)C(=O)Cn1c(=O)n(C)c2cnc(-c3ccccc3)nc21`, with 123.
Then `NC(=O)N1c2ccccc2CC(=O)c2ccccc21` [Oxcarbazepine], with 110.
For the compound `Cc1nc(Nc2ncc(C(=O)Nc3c(C)cccc3Cl)s2)cc(N2CCN(CCO)CC2)n1` [Dasatinib], the H1.0 immunofluorescence intensity was 171 (active).
Then `COc1ccc(-c2coc3cc(O)ccc3c2=O)cc1` [Formononetin], with 80.9.
The same measure for `CCCCCC(O)CC(=O)CCc1ccc(O)c(OC)c1` (configuration not stated) [Gingerol]: 85.8; for `CN(C)c1ccc(C2Nc3ccc4ccccc4c3C3=C2C(=O)CC(C)(C)C3)cc1Br` (configuration not stated): 130; for `CN1Cc2c(N)cccc2C(c2ccccc2)C1.O=C(O)C=CC(=O)O` (configuration not stated) [Nomifensine maleate]: 101.
The same measure for `O=C1CCC(c2ccc(-n3ccnc3)cc2)=NN1` [Imazodan]: 118; for `NC(C(=O)O)C1CC1C(=O)O` [(2S,1'S,2'S)-2-(carboxycyclopropyl)glycine]: 83.4; for `COC1(NC(=O)CSCC#N)C(=O)N2C(C(=O)[O-])=C(CSc3nnnn3C)CSC21.[Na+]` (configuration not stated) [Cefmetazole sodium]: 89.6.
With `NCCCCN=C(N)N.O=S(=O)(O)O` [Agmatine sulfate], the H1.0 immunofluorescence intensity is 92.4.
Take `C=C1C(=O)C23C(O)C1CCC2C12COC3(O)C(O)C1C(C)(C)CCC2O` (configuration not stated) [Rubescensin A]: the H1.0 immunofluorescence intensity is 100.
The same measure for `Cl.c1ccc2nc(C3=NCCN3)ccc2c1` [BU224 hydrochloride]: 100; for `CCC1(O)CC2CN(CCc3c([nH]c4ccccc34)C(C(=O)OC)(c3cc4c(cc3OC)N(C)C3C(O)(C(=O)OC)C(OC(C)=O)C5(CC)C=CCN6CCC43C65)C2)C1` (configuration not stated) [Vinblastine]: 164 (active); for `CCCCCC=CCC(O)C=Cc1cccc(CC(O)CCCCO)n1` (configuration not stated): 113.
Then `CN1CCN(CCC=C2c3ccccc3Sc3ccc(S(=O)(=O)N(C)C)cc32)CC1.Cl` [Thiothixene hydrochloride], with 96.8.
In the case of `CC(C=CC1=C(C)CCCC1(C)C)=CC=CC(C)=CC(=O)Nc1ccc(O)cc1` [4-Hydroxyphenylretinamide], the H1.0 immunofluorescence intensity is 120.
On to `CCN1CCCC1CNC(=O)c1c(OC)ccc(Br)c1OC` (configuration not stated) [Remoxipride], for which the H1.0 immunofluorescence intensity is 108.
Then `COc1ccccc1N1CCN(CCN(C(=O)c2ccc(F)cc2)c2ccccn2)CC1.Cl.Cl` [p-MPPF dihydrochloride], with 87.2.
